The panel holds about 83,000 compounds, 20% with a hit somewhere; the sample as a whole holds those more often.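 Percent growth is the endpoint: 0 to 100 indicates growth inhibition (40 means 60% inhibition), 0 means no net growth, and negative values indicate cell death.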 Active and inactive are the calls of the source. The calls were made as follows: active = growth percent below 10; inactive = the rest.
How the values were obtained:
Experiment in all cases: NCI-60 one-dose screen, 48 h (100 = growth as untreated, 0 = no growth, -100 = all killed)
Settings in all cases: 10 µM unless noted
HCT-15 colon = test system: HCT-15 colon
HT29 colon = test system: HT29 colon
SNB-75 CNS = test system: SNB-75 CNS
SNB-19 CNS = test system: SNB-19 CNS
U251 CNS = test system: U251 CNS
PC-3 prostate = test system: PC-3 prostate
SK-MEL-5 melanoma = test system: SK-MEL-5 melanoma
UACC-62 melanoma = test system: UACC-62 melanoma
LOX IMVI melanoma = test system: LOX IMVI melanoma
SK-MEL-28 melanoma = test system: SK-MEL-28 melanoma

Measured: growth

Cc1cc(C(NC(=O)C2CC3(CC(Nc4cccc5c4C(=O)N(C4CCC(=O)NC4=O)C5=O)C3)C2)c2ccc3c(c2)OC(F)(F)O3)c(O)c2ncccc12 (stereo not given)
inactive: HCT-15 colon 21.1% | HT29 colon 29.1% | SNB-75 CNS 25.1% | PC-3 prostate 17.8%
active: SNB-19 CNS 7.79% | U251 CNS 7.11% | SK-MEL-5 melanoma -64.5% | UACC-62 melanoma -41% | LOX IMVI melanoma -4.96% | SK-MEL-28 melanoma 0.772%

CC(C)(C)OC(=O)N1C/C(=C\c2ccc(F)cc2)C(=O)/C(=C/c2ccc(F)cc2)C1
inactive: SNB-75 CNS 13.2%
active: HCT-15 colon -61% | HT29 colon -87.2% | SNB-19 CNS -89.6% | U251 CNS -100% | PC-3 prostate -31.1% | SK-MEL-5 melanoma -92.3% | UACC-62 melanoma -96.1% | LOX IMVI melanoma -100% | SK-MEL-28 melanoma -95.9%

COc1ccc2oc(=O)c(-c3csc(N/N=C(\C)c4cc(OC)c(OC)c(OC)c4)n3)cc2c1
inactive: HCT-15 colon 86.8% | HT29 colon 113% | SNB-75 CNS 154% | SNB-19 CNS 86.6% | U251 CNS 92.3% | PC-3 prostate 67.6% | SK-MEL-5 melanoma 69.6% | UACC-62 melanoma 93.1% | LOX IMVI melanoma 86.6% | SK-MEL-28 melanoma 102%

OCCn1cc(-c2nc3ccc4[nH]ncc4c3c3c2CCCC3)cn1
inactive: HCT-15 colon 26.4% | HT29 colon 19.7% | SNB-75 CNS 20% | SNB-19 CNS 59.3% | U251 CNS 51.2% | PC-3 prostate 67.4% | SK-MEL-5 melanoma 22.3% | UACC-62 melanoma 27.9% | LOX IMVI melanoma 25.4% | SK-MEL-28 melanoma 59.3%

Cc1cc(C2(c3cc(C)c(OCC(O)CNc4c(C)n(C)n(-c5ccccc5)c4=O)cc3C(C)C)OC(=O)c3ccccc32)c(C(C)C)cc1OCC(O)CNc1c(C)n(C)n(-c2ccccc2)c1=O (stereo not given)
inactive: HCT-15 colon 19.7% | HT29 colon 13.4% | SNB-75 CNS 46.6% | SNB-19 CNS 48.9% | U251 CNS 22.5% | PC-3 prostate 12.9% | UACC-62 melanoma 24.4% | LOX IMVI melanoma 18.3% | SK-MEL-28 melanoma 33.8%
active: SK-MEL-5 melanoma -25.3%

Cc1ccc(C(=O)Nc2cc(-c3ccccc3)cc(C(F)(F)F)c2)cc1C#Cc1cnc2cccnn12
inactive: HCT-15 colon 57.7% | HT29 colon 34.8% | SNB-75 CNS 112% | SNB-19 CNS 92.3% | U251 CNS 74.9% | PC-3 prostate 65.8% | SK-MEL-5 melanoma 26% | UACC-62 melanoma 46.1% | LOX IMVI melanoma 39.4% | SK-MEL-28 melanoma 52.9%

O=C1NC(=NC23CC4CC(CC(C4)C2)C3)N/C1=C\c1ccc2ncccc2c1
active: HCT-15 colon -12% | HT29 colon 1.49% | SNB-75 CNS -66.3% | SNB-19 CNS 5.85% | U251 CNS -63.7% | PC-3 prostate -48.1% | SK-MEL-5 melanoma -9.19% | LOX IMVI melanoma -76.9% | SK-MEL-28 melanoma -3.01%
inactive: UACC-62 melanoma 23.6%

N/C(=N\c1nc2ccc([N+](=O)[O-])cc2s1)NC(=O)Nc1ccccc1Cl
active: U251 CNS -0.568%
inactive: HCT-15 colon 28.3% | HT29 colon 62.1% | SNB-75 CNS 24.4% | SNB-19 CNS 49.7% | PC-3 prostate 69% | SK-MEL-5 melanoma 44.7% | UACC-62 melanoma 54.8% | LOX IMVI melanoma 29.6% | SK-MEL-28 melanoma 60.5%

C/C(=N/O)c1ccc(NC(=O)CSc2nnc(-c3ccc(-c4nc5ccc(Cl)cc5[nH]4)cc3)o2)cc1
inactive: HCT-15 colon 78.1% | HT29 colon 31.4%
active: SNB-75 CNS -27.5% | SNB-19 CNS -86.7% | U251 CNS -95.8% | PC-3 prostate -22.4% | SK-MEL-5 melanoma -60.4% | UACC-62 melanoma -86.6% | LOX IMVI melanoma -100% | SK-MEL-28 melanoma -100%

NS(=O)(=O)c1ccc(Nc2nc(N/N=C/c3cc(Br)c(O)c(Br)c3)nc(Nc3ccccc3)n2)cc1
inactive: HCT-15 colon 80.5% | HT29 colon 32.1% | SNB-75 CNS 25.7% | SNB-19 CNS 14.9% | U251 CNS 27.6% | PC-3 prostate 57.7% | SK-MEL-28 melanoma 34.4%
active: SK-MEL-5 melanoma -26.6% | UACC-62 melanoma -26.6% | LOX IMVI melanoma -23.5%

Clc1ccc2c(NCCNC34CC5CC(CC(C5)C3)C4)ccnc2c1
active: HCT-15 colon -82% | HT29 colon -50.8% | SNB-75 CNS -74.9% | SNB-19 CNS -54.2% | U251 CNS -61.8% | PC-3 prostate -5.27% | SK-MEL-5 melanoma -96% | UACC-62 melanoma -89.9% | LOX IMVI melanoma -91.5% | SK-MEL-28 melanoma -93.5%

Cc1cc(Cl)ccc1NC(=O)Nc1ccc(-c2ccc3c(c2)NC(=O)/C3=C\c2ccc[nH]2)cc1
inactive: HCT-15 colon 92.6% | HT29 colon 109% | SNB-75 CNS 99.4% | SNB-19 CNS 94.5% | U251 CNS 103% | PC-3 prostate 104% | SK-MEL-5 melanoma 106% | UACC-62 melanoma 98.5% | LOX IMVI melanoma 101% | SK-MEL-28 melanoma 114%

COc1ccc(-c2cc(-c3cc(C(C)C)c(O)cc3C)nn2-c2ccc(S(N)(=O)=O)cc2)cc1
inactive: HT29 colon 88.4% | SNB-19 CNS 30% | U251 CNS 14.4% | PC-3 prostate 49.3% | SK-MEL-5 melanoma 48.6% | UACC-62 melanoma 21.5% | LOX IMVI melanoma 22.6% | SK-MEL-28 melanoma 58.8%
active: HCT-15 colon 3.06% | SNB-75 CNS -0.16%

O=c1[nH]c2ccccc2cc1COc1ccc(Nc2nccc(-c3ccc(Cl)cc3)n2)cc1
inactive: HCT-15 colon 101% | HT29 colon 105% | SNB-75 CNS 60.5% | SNB-19 CNS 93.4% | U251 CNS 86.5% | PC-3 prostate 106% | SK-MEL-5 melanoma 99.1% | UACC-62 melanoma 94.4% | LOX IMVI melanoma 96% | SK-MEL-28 melanoma 105%

O=C(NN1C(=O)/C(=C/C=C/c2ccc([N+](=O)[O-])o2)SC1=S)c1ccncc1
active: HCT-15 colon -78.9% | HT29 colon -67.2% | SNB-75 CNS -38.6% | SNB-19 CNS -96.8% | U251 CNS -91.2% | PC-3 prostate -63% | SK-MEL-5 melanoma -99.5% | UACC-62 melanoma -100% | LOX IMVI melanoma -94% | SK-MEL-28 melanoma -88.9%

CC(C)(C)OC(=O)N1CCC2(CC1)Oc1ccccc1[C@H]1CC(c3ccc(Br)cc3)=NN12
inactive: HCT-15 colon 59.1% | HT29 colon 96.7% | SNB-75 CNS 72.8% | SNB-19 CNS 78% | U251 CNS 82.8% | PC-3 prostate 66.6% | SK-MEL-5 melanoma 76.2% | UACC-62 melanoma 41.3% | LOX IMVI melanoma 54.2% | SK-MEL-28 melanoma 113%

CCCCCCCCc1ccc(C(=O)Nc2cccc(O)c2)cc1
inactive: HCT-15 colon 47.4% | HT29 colon 78.7% | SNB-75 CNS 103% | SNB-19 CNS 83% | U251 CNS 77.5% | PC-3 prostate 52.4% | SK-MEL-5 melanoma 46.6% | UACC-62 melanoma 69.4% | LOX IMVI melanoma 64.7% | SK-MEL-28 melanoma 83.4%

COC(=O)c1c(C(=O)OC)c2ccc3c4ccccc4ccc3n2c1C(=O)OC
inactive: HCT-15 colon 98.1% | HT29 colon 108% | SNB-75 CNS 95.9% | SNB-19 CNS 81.1% | U251 CNS 97.1% | PC-3 prostate 98.9% | SK-MEL-5 melanoma 98.3% | UACC-62 melanoma 93.6% | LOX IMVI melanoma 104% | SK-MEL-28 melanoma 109%

CC1CCc2c(sc3nc(SCC(=O)c4cccc([N+](=O)[O-])c4)n(-c4ccccc4)c(=O)c23)C1 (stereo not given)
inactive: HCT-15 colon 73.6% | HT29 colon 67.9% | SNB-75 CNS 85.8% | SNB-19 CNS 59% | U251 CNS 17.6% | PC-3 prostate 82.1% | SK-MEL-5 melanoma 82.6% | UACC-62 melanoma 91.9% | LOX IMVI melanoma 53.7% | SK-MEL-28 melanoma 101%

CN1C(=O)C(O)(CC(=O)c2cc3ccccc3oc2=O)c2ccccc21 (stereo not given)
inactive: HCT-15 colon 94.7% | HT29 colon 104% | SNB-75 CNS 107% | SNB-19 CNS 93.3% | U251 CNS 97.2% | PC-3 prostate 92.4% | SK-MEL-5 melanoma 100% | UACC-62 melanoma 86.8% | LOX IMVI melanoma 87.9% | SK-MEL-28 melanoma 107%

O=c1c(-c2nc(-c3ccccc3)c(-c3ccccc3)[nH]2)coc2ccc(F)cc12
inactive: HCT-15 colon 24.3% | HT29 colon 68.1% | SNB-75 CNS 39% | SNB-19 CNS 38.8% | U251 CNS 47.3% | PC-3 prostate 41.9% | SK-MEL-5 melanoma 47.7% | UACC-62 melanoma 49.9% | LOX IMVI melanoma 65.9% | SK-MEL-28 melanoma 69.6%

COc1ccc(-c2nc3ccc(-c4nnc(SCc5ccccc5)o4)cc3[nH]2)cc1OC
inactive: HCT-15 colon 35.6% | HT29 colon 52.9% | SNB-19 CNS 28.1% | PC-3 prostate 50.9% | SK-MEL-5 melanoma 39.7% | SK-MEL-28 melanoma 30.6%
active: SNB-75 CNS -54.2% | U251 CNS 0.298% | UACC-62 melanoma 0.287% | LOX IMVI melanoma 7.48%

C/C(=N\Nc1ccc(S(N)(=O)=O)cc1)c1cnn(-c2cc(=O)[nH]c3ccc(Br)cc23)c1C
inactive: HCT-15 colon 91.2% | HT29 colon 98.8% | SNB-75 CNS 22% | SNB-19 CNS 46% | U251 CNS 37.9% | PC-3 prostate 58.3% | SK-MEL-5 melanoma 55% | UACC-62 melanoma 11.4% | LOX IMVI melanoma 38.2% | SK-MEL-28 melanoma 34.7%

COc1ccc(C2=NN(C(=O)[C@H]3[C@@H](c4ccco4)c4sc(=O)[nH]c4S[C@@H]3C)C(c3ccc4ccccc4c3)C2)cc1 (stereo not given in full)
inactive: HCT-15 colon 12% | HT29 colon 15.3% | SNB-75 CNS 50.8% | SNB-19 CNS 39.8% | U251 CNS 19.5% | PC-3 prostate 28.6% | SK-MEL-5 melanoma 36.5% | UACC-62 melanoma 29% | LOX IMVI melanoma 31.3% | SK-MEL-28 melanoma 32%

Cc1ccc(C2CC(c3ccc(NC(=O)Nc4ccccc4)cc3)=NN2c2ccc(S(C)(=O)=O)cc2)cc1 (stereo not given)
inactive: SNB-75 CNS 56.9%
active: HCT-15 colon -84.4% | HT29 colon -55.7% | SNB-19 CNS 4.8% | U251 CNS -63.5% | PC-3 prostate 1.02% | SK-MEL-5 melanoma -99.9% | UACC-62 melanoma -80.3% | LOX IMVI melanoma -100% | SK-MEL-28 melanoma -89.4%

Reference: PubChem BioAssay (NCI)
